Values joined by “and” are separate entries in the source; they are usually repeats but may differ in a detail not shown here. Equal entries are not always repeated. Active and inactive are the calls of the source.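 The calls were made as follows, unless noted: active = normalized viability below 100% at a tested concentration; inactive = the rest.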

The nature of test [1]: P. berghei load reduction in hepatocytes – cell-based, HepG2, luciferase luminescence, HepG2 viability, primary screen (AID 624349; in the data active = parasite load remaining mostly below about 12%, no sharp cut-off; inactive = mostly above about 10%;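 also: 100% = mean of DMSO negative control wells on the same plate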). The settings on record: P. berghei liver stage in HepG2, luciferase luminescence, concentration not given here; parasite load remaining: stronger effect = lower value; viability: measured here: HepG2 viability without parasites.
Test [2] relates to Aerobactin synthetase IucA (Klebsiella pneumoniae). The test is described as follows: inhibition of K. pneumoniae IucA enzyme – biochemical, Tocris library, absorbance (AID 1345561; call rule not given here;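 also: 100% = enzyme without compound and 0% = no enzyme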). As to conditions: purified IucA enzyme assay, absorbance (OD) read-out; stronger effect = lower value;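 tested at 8 µM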.
A short description of test [3]: viability loss with induced miR-34 in A549 – imaging, A549 dox-inducible miR-34, nuclei and caspase counts, primary screen (AID 1347080;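 active = compounds whose cell count with miR-34 switched on is under 0.7 times the count with it off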). As to conditions: A549 miR-34 inducible, Hoechst nuclei count, 48 h.
Test [4] in a line: chitosan synthesis blockers in C. neoformans – flow cytometry, Cibacron Brilliant Red staining (AID 1347148; call rule not given here;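 also: compound exposure lasted three days at 37 degrees C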). The settings on record: Cryptococcus neoformans chitosan, stronger effect = lower value; at 10 µM unless noted.
Test [5] can be described thus: MELAS cybrid and Rieske KO viability enhancers – cell-based, MELAS cybrids, Rieske KO mouse fibroblasts, CellTiter-Glo, primary screen (AID 1508586;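 active = mean z-score across replicates of 1.96 or higher in either the MELAS or the Rieske mutant cell line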;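 also: z relative to plate mean and SD of compound and empty wells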). As to conditions: low glucose.
A short description of test [6]: drug combination growth inhibition, ovarian cancer – cell-based, oncology-focused library, rucaparib conditional, profiling panel (AID 1508598). The settings on record: patient-derived ovarian cancer cells, CellTiter-Glo viability, 144 h, stronger effect = lower value.
Test [7] is described as follows: galactose survival enhancers in mitochondrial complex I cybrids – cell-based, galactose medium, ATP luminescence, primary screen (AID 1645843;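 active = z-score of at least 1.8 in each of two replicates, scored against plate mean and spread of sample wells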;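 also: positive z means more ATP and so rescue of galactose-driven cybrid death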). As to conditions: complex I mutant cybrid cells, 72 h, stronger effect = higher value.
Test [8] in a line: blockers of cellular phospholipid synthesis – cell-based, LOPAC library, screen 4, primary screen (AID 1347384; call rule not given here). As to conditions: animal cells, phospholipid biosynthesis inhibition screen; at 10 µM.
Test [9] in a line: compounds altering circadian rhythm period length – cell-based, LOPAC library, luminescence reporter (AID 2774; call rule not given here;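 also: values are relative to mean of DMSO wells on each plate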). As to conditions: circadian reporter cells, at 7 µM, actives lie on both sides.
In test [10] the test system is Hepatitis C virus NS3 helicase. Put plainly: blockers of NS3h binding to ssDNA – biochemical, fluorescence polarization, LOPAC1280 library, primary screen (AID 687035; in the data active = inhibition above about 37%). The settings on record: Purified HCV NS3 helicase, Cy5-dT15 ssDNA binding fluorescence polarization; stronger effect = higher value; concentration not given here. For orientation: Polarisation of emitted light reports the rotation of a fluorescent probe.

The nature of test [11]: compounds altering Cy5-DNA-NS3h complex signal – biochemical, LOPAC1280, artefact control for HCV NS3 helicase inhibitor project (AID 687037; call rule not given here). The settings on record: Cy5-DNA-NS3h complex fluorescence interference counterscreen.
Test [12] can be described thus: compounds altering HSF1 focus formation in cells – imaging, Selleck Cancer Library (AID 1347162; in the data active = plate-normalised HSF1 focus index below about 0.46). As to conditions: human cells, HSF1 nuclear foci imaging, at 10 µM; SSMD: measured here: HSF1 foci SSMD mean; cell count: measured here: cell number; plate-normalised HSF1 focus index: stronger effect = lower value.
Setting [13] is: stronger effect = lower value, cell number ratio, induced over uninduced.
The mark [14] stands for this setting: measured here: relative caspase fold change +Dox/-Dox.
The mark [15] stands for this setting: measured here: total cells with miR-34 induction, stronger effect = lower value.
The mark [16] stands for this setting: measured here: total cells without miR-34 induction.

As usually defined, the viability is a read-out of living cells in per cent, often relative to untreated cells. By remaining activity is commonly meant the signal under treatment as a percentage of the control signal. For `CN(C)CCCn1cc(C2=C(c3c[nH]c4ccccc34)C(=O)NC2=O)c2ccccc21`, the parasite load remaining in [1] was 40.8% (inactive). The viability in test [1] is 101%; in test [6] (at 0.000305 µM, OCI-C5x cells, with rucaparib 10 µM, 100% = cells with rucaparib alone), 111% (inactive); in test [6] (at 0.000305 µM, OCI-C5x cells, without rucaparib) it was 113% (inactive); in test [6] (at 0.000305 µM, OCI-P5x cells, with rucaparib 20 µM, 100% = cells with rucaparib alone) it was 94.2% (active); in [6] (at 0.000305 µM, OCI-P5x cells, without rucaparib) it was 96.8% (active); in test [6] (at 0.00122 µM, OCI-C5x cells, with rucaparib 10 µM, 100% = cells with rucaparib alone), 124% (inactive). Further, the viability is 118% (inactive) in test [6] (at 0.00122 µM, OCI-C5x cells, without rucaparib); 102% (inactive) in [6] (at 0.00122 µM, OCI-P5x cells, with rucaparib 20 µM, 100% = cells with rucaparib alone); 96% (active) in [6] (at 0.00122 µM, OCI-P5x cells, without rucaparib); 118% (inactive) in test [6] (at 0.00488 µM, OCI-C5x cells, with rucaparib 10 µM, 100% = cells with rucaparib alone); 118% (inactive) in [6] (at 0.00488 µM, OCI-C5x cells, without rucaparib); 104% (inactive) in [6] (at 0.00488 µM, OCI-P5x cells, with rucaparib 20 µM, 100% = cells with rucaparib alone). The viability was 101% (inactive) in test [6] (at 0.00488 µM, OCI-P5x cells, without rucaparib); 118% (inactive) in test [6] (at 0.0195 µM, OCI-C5x cells, with rucaparib 10 µM, 100% = cells with rucaparib alone); 108% (inactive) in test [6] (at 0.0195 µM, OCI-C5x cells, without rucaparib); 103% (inactive) in [6] (at 0.0195 µM, OCI-P5x cells, with rucaparib 20 µM, 100% = cells with rucaparib alone); 105% (inactive) in test [6] (at 0.0195 µM, OCI-P5x cells, without rucaparib); 113% (inactive) in test [6] (at 0.0781 µM, OCI-C5x cells, with rucaparib 10 µM, 100% = cells with rucaparib alone). Also, the viability was 120% (inactive) in [6] (at 0.0781 µM, OCI-C5x cells, without rucaparib); 101% (inactive) in test [6] (at 0.0781 µM, OCI-P5x cells, with rucaparib 20 µM, 100% = cells with rucaparib alone); 105% (inactive) in [6] (at 0.0781 µM, OCI-P5x cells, without rucaparib); 120% (inactive) in test [6] (at 0.313 µM, OCI-C5x cells, with rucaparib 10 µM, 100% = cells with rucaparib alone); 134% (inactive) in test [6] (at 0.313 µM, OCI-C5x cells, without rucaparib); 108% (inactive) in test [6] (at 0.313 µM, OCI-P5x cells, with rucaparib 20 µM, 100% = cells with rucaparib alone). The viability in test [6] (at 0.313 µM, OCI-P5x cells, without rucaparib) was 109% (inactive); in test [6] (at 1.25 µM, OCI-C5x cells, with rucaparib 10 µM, 100% = cells with rucaparib alone), 122% (inactive); in test [6] (at 1.25 µM, OCI-C5x cells, without rucaparib), 130% (inactive); in test [6] (at 1.25 µM, OCI-P5x cells, with rucaparib 20 µM, 100% = cells with rucaparib alone), 116% (inactive); in test [6] (at 1.25 µM, OCI-P5x cells, without rucaparib) it was 109% (inactive); in [6] (at 5 µM, OCI-C5x cells, with rucaparib 10 µM, 100% = cells with rucaparib alone), 109% (inactive). The viability was 146% (inactive) in [6] (at 5 µM, OCI-C5x cells, without rucaparib); 101% (inactive) in test [6] (at 5 µM, OCI-P5x cells, with rucaparib 20 µM, 100% = cells with rucaparib alone); 105% (inactive) in test [6] (at 5 µM, OCI-P5x cells, without rucaparib). Besides, the remaining activity in [2] was 99.8% (inactive). Also, the fold change in [3] (setting [13]) is 1.07 (inactive) and 1 (inactive) and 1.3 (inactive); in test [3] (setting [14]), 0.742 and 0.718 and 1.02. Also, the cell count in test [3] (setting [15]) was 1180 and 5040 and 4700; in test [3] (setting [16]) it was 1100 and 5040 and 3620. In addition, in test [4], the fold fluorescence was 5.95 [at 121.2 µM] (inactive). The z-score in test [5] (MELAS cybrid survival, CellTiter-Glo 48 h, stronger effect = higher value) is -0.455 (inactive); in test [5] (Rieske KO mouse fibroblast survival, CellTiter-Glo 72 h), -0.16; in test [7], -0.475 (inactive).

Turning to `CCN(CC)CCCCNc1ncc2cc(-c3c(Cl)cccc3Cl)c(NC(=O)NC(C)(C)C)nc2n1`, in [2], the remaining activity is 131% (inactive). Besides, the fold change in test [3] (setting [13]) is 0.841 (inactive) and 1.42 (inactive); in test [3] (setting [14]), 1.06 and 1.08. The cell count in [3] (setting [15]) is 938 and 569; in [3] (setting [16]) it was 1110 and 401. The result in test [8] was inactive. Besides, the z-score in test [7] was -0.7 (inactive) and -1 (inactive).

A word on the inhibition: it is the relative decrease from the control value, in per cent. Take `O=C(O)C1=CCCN(CCON=C(c2ccccc2)c2ccccc2)C1`: the period change in test [9] was -0.05 h (inactive). Further, in [10], the inhibition is 1% (inactive). Moreover, the fluorescence ratio (interference) in test [11] is 1 (inactive). Besides, the remaining activity in test [2] was 122% (inactive). In addition, the fold change in test [3] (setting [13]) was 1.08 (inactive) and 0.953 (inactive); in test [3] (setting [14]), 0.8 and 1.02. The cell count was 9470 and 9840 in test [3] (setting [15]); 8800 and 10300 in test [3] (setting [16]). Moreover, the result in [8] was inactive. The z-score in test [7] is 0.145 (inactive) and -0.05 (inactive).

As to `COC(=O)c1c(C)[nH]c(C)c1C(=O)c1ccccc1Cc1ccccc1`, the period change in test [9] is 0.045 h (inactive). In addition, in test [10], the inhibition is -1% (inactive). Also, the fluorescence ratio (interference) in test [11] is 1 (inactive). The remaining activity in test [2] is 110% (inactive). Moreover, the fold change was 0.994 (inactive) and 1.2 (inactive) and 0.953 (inactive) in test [3] (setting [13]); 0.778 and 0.775 and 0.777 in [3] (setting [14]). Besides, the cell count in test [3] (setting [15]) is 7970 and 5070 and 7630; in test [3] (setting [16]), 8020 and 4240 and 8010. Further, in test [4], the fold fluorescence is 5.89 [at 143.9 µM] (inactive). Further, in test [8], the call was inactive. Also, the z-score in [7] is -0.58 (inactive) and -0.485 (inactive).

Take `CC(C)(C)c1ccc(S(=O)(=O)/C=C/C#N)cc1`: in [9], the period change was -0.05 h (inactive). The inhibition in test [10] is -4% (inactive). In test [11], the fluorescence ratio (interference) is 0.9 (inactive). Further, the remaining activity in [2] was 114% (inactive). Besides, the fold change in [3] (setting [13]) is 0.996 (inactive) and 0.965 (inactive); in test [3] (setting [14]) it was 0.975 and 1.39. The cell count in test [3] (setting [15]) is 4040 and 1980; in test [3] (setting [16]), 4060 and 2060; in test [12], 6870. Moreover, in test [12], the SSMD is -5.26. In addition, the plate-normalised HSF1 focus index in test [12] was 0.733 (inactive). For the same molecule, in test [8], the molecule was classed as inactive. The z-score in [7] was -1.5 (inactive) and -1.04 (inactive).

The record behind these values is PubChem BioAssay.
